Over roughly 33,000 sequences, “E-score (dimensionless, -0.5 to 0.5)” has its median near -0.058; the highest 2% begin near 0.35. The sample holds the highest values, similar sequences and a random draw of the others, so the mix is not that of the screen.
Each sequence was assayed on MvaT (assay: PBM 8-mer E-score (mean of HK and ME arrays) (E-score (dimensionless, -0.5 to 0.5)); higher = stronger relative binding preference).
How it was run: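 Full-length P. aeruginosa MvaT carrying an N-terminal glutathione S-transferase tag was tested by protein binding microarray following a previously described protocol. Two universal double-stranded 60-mer arrays, ME and HK, were used, each with a constant 25-mer primer region and a variable 35-mer region covering all 8-mers. The rank-based E-score is the mean of the two arrays, parsed with a custom script. Its range runs from -0.5 to 0.5 for each 8-mer.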

Sequence	PBM 8-mer E-score
GGAAGTTA	0.227
ACAAATTA	0.35
AGGGCCTG	-0.226
CCCTGGAA	-0.276
ACCATTAT	0.332
TACTATAA	0.387
AAAATAAA	0.409
AATATCCC	0.174
AAAACAAG	0.122
TAGTTAAA	0.273
AAATAATG	0.387
CGGTAAGC	-0.0976
GCTTATAC	0.166
ACAATACT	0.223
CGTTCAAG	-0.0745
AACAAGAT	0.164
CTGTGCTA	-0.0139
ATATTAGG	0.309
ATATTTAA	0.462
AAAGTAAT	0.373
CTACAATA	0.244
CTAATGCA	-0.0396
GTTGTACA	0.115
TGACTGCA	-0.107
AGAATAGA	0.051

Sequence	PBM 8-mer E-score
CTAGGCCA	-0.211
GGGTAGCA	-0.213
AAGTTAGT	0.322
GATATGTA	0.282
ATATAATG	0.402
GAGGTAGC	-0.211
CTACCGCA	-0.134
CAGGAGAG	-0.196
AAGAGTGA	0.00575
ATACTGGG	0.00507
CACTAATA	0.323
GTATACAA	0.319
CCATATAC	0.153
AAATAACC	0.375
AACAATAG	0.294
TAAATAAA	0.421
ATGTATAA	0.35
ATCTATTA	0.301
CATTTTTA	0.242
AAACATAA	0.371
GCATATAA	0.374
AATAGTAG	0.294
GTACATAA	0.297
TGCGGAAA	0.107
AAGAATTA	0.295

Sequence	PBM 8-mer E-score
CATACAAA	0.206
ACACAACG	-0.0104
CTCTATAA	0.081
AACTAGTT	0.392
CAACGGCG	-0.221
AATTATCG	0.336
GACATAGA	0.0048
AGAAACGG	-0.0989
ATCTGCAT	0.0581
GTTTAATA	0.407
AACCGCAA	0.00741
AAATTAGG	0.165
CGAATTAA	0.308
TATTGTAA	0.379
ACTAGTAT	0.357
ATCTGGAC	-0.0431
ATCAAGGC	-0.14
AGCTTGCG	-0.227
ACAGGTGC	-0.152
CTTATTCC	0.221
AGGCTAAG	-0.0142
CAATTAAG	0.24
ATGCTCTA	-0.124
ATATATGA	0.439
AGAGATAA	0.144

Sequence	PBM 8-mer E-score
ACGGCAAC	-0.107
ACTAATTC	0.227
AAAGTTAT	0.36
CCACGCGC	-0.112
AGAATTTA	0.262
CCAGTTAC	0.14
ATTGCAAT	0.27
GGTATAGA	0.08
AACAATAA	0.422
ATTTAACC	0.195
GCTATACA	0.135
AACTAAAA	0.345
GCCAGAAC	-0.0482
GACCGCTA	-0.115
ACATATGA	0.179
ATAACCTA	0.182
AAGTATAC	0.338
ATCTCGAA	-0.0688
AATAATCA	0.259
ATGTTTAA	0.391
CCCTAAGG	-0.289
AAAATCAA	0.18
CATATAAG	0.35
CTAGTTTA	0.306
CCTCACCC	-0.165

Sequence	PBM 8-mer E-score
GGATTAAA	0.232
CAACATTA	0.293
TATACAAA	0.392
ATAAGTTC	0.368
CTCTCTAC	-0.0519
GCGGGTTA	0.0558
CGTTGTAC	-0.0465
CCACGACA	0.011
ATGATAAT	0.292
AAAATACA	0.25
ACATAATG	0.302
CCTATTAC	0.151
CATACGTA	-0.0616
ATCGCCAT	0.016
CACAAATA	0.338
AATTAAGT	0.395
AATAACTA	0.348
AGAATTTC	0.122
GGAAATAA	0.31
ACTCAGTA	0.118
CGATTATA	0.292
ATCATAAG	0.161
CGGAGTAC	-0.128
GAATATAA	0.38
ATGTATTA	0.399

Sequence	PBM 8-mer E-score
GAGATTAC	0.135
CCGCAAGA	-0.078
AGTAATAG	0.213
TCCGTCAA	-0.111
ATATAGTC	0.361
AATGTAAG	0.293
CGGAGAGA	-0.145
AAACAATA	0.375
AGTGTCTC	-0.00692
CATATTGA	0.264
AGATATTC	0.209
AAAGTTTC	0.296
CTAATTAA	0.413
AATTATTC	0.352
ATCCCGCC	-0.0462
CCTATAAA	0.211
CTTAAAAA	0.163
AATTTCCC	0.207
ACAGTTAA	0.299
CATTAGTA	0.191
AATATACG	0.331
GAATTTAA	0.264
TACTTTAA	0.422
AAACTTAC	0.306
ACCTATGG	-0.149

Sequence	PBM 8-mer E-score
AAAGTTAG	0.353
CTATTCTA	0.131
AATAAGAA	0.318
TCCTGTCA	-0.158
ATAATCTG	0.196
AAGAATAA	0.368
AACATGTA	0.347
CATTACGA	0.0396
ATTAAATC	0.382
AACTTTTA	0.34
ACTTAAAG	0.159
TGCAGGCA	-0.0892
AGTATAGG	0.0335
AACTGGTC	-0.0685
CTCACCAC	-0.026
GACAAATC	-0.0221
CGCTTGCC	-0.327
GTAACTCA	0.116
GGCAATAA	0.228
ATAATGCG	0.271
GATAATAC	0.301
GGGCCGAC	-0.267
